RGS16-Gao: regulators of human RGS16-Galphao interaction. O15492+P09471. bead-based flow cytometry RGS16-Galphao binding, fluorescence; actives lie on both sides. binding response (% of control), % at 10 µM. 220,000 compounds, 0.38% hits. AID 1441; call rule not given here;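 also: Galphao activated by GDP with aluminum fluoride before binding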
Avidin bead fluor: compound fluoresces at 488/530 nm on avidin beads. 220,000 compounds, 0.38% hits. AID 1775. compound fluorescence 488/530 nm, flow cytometry; active compounds read high. fluorescence (KMESF) at 10 µM; in the data active = fluorescence above about 47
RGS8-Gao reg: modulates binding of RGS8 to human Galphao; response (percent of control binding), % at 10 µM; 220,000 compounds, 0.34% hits; multiplexed bead flow cytometry; actives lie on both sides; P09471; in the data active = response below about 60% or above about 140%; inactive = in between;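 also: Galphao activated as the GDP aluminium fluoride complex binding bead-coupled RGS8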
Target sequence (P09471 whole entry, looked up): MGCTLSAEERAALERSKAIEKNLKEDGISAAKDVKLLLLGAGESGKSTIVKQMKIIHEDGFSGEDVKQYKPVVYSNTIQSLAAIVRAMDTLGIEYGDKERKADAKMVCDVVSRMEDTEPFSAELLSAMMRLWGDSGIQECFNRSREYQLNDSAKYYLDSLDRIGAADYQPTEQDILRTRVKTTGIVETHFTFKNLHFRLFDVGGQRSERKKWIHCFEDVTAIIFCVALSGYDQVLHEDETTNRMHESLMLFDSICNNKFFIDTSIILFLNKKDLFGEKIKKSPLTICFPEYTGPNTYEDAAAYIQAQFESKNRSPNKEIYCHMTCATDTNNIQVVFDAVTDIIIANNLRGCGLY
RGS7-Gao: regulators of human RGS7-Galphao interaction; P09471; Multiplexed bead flow cytometry, RGS7-Galphao binding; actives lie on both sides; binding response (% of control), % at 10 µM; 220,000 compounds, 0.35% hits; AID 1439; in the data active = binding response below about 49% or above about 150%; inconclusive = no clear call, values can overlap the other calls; inactive = in between;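 also: fluorescent Galphao held in activated GDP-AlF4 state binding bead-coupled RGS7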
RGS4-Gao reg: modulates binding of RGS4 to human Galphao; P09471; Multiplexed bead flow cytometry; actives lie on both sides; binding response (% of control), % at 10 µM; 220,000 compounds, 0.33% hits; in the data active = binding response below about 49% or above about 150%; inactive = in between;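 also: fluorescent Galphao activated with aluminum fluoride binding bead-coupled RGS4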
GSH bead fluor: GSH bead compound fluorescence profile; GSH beads flow cytometry, compound fluorescence 488/530 nm; active compounds read high; fluorescence (KMESF) at 10 µM; 190,000 compounds, 0.25% hits; AID 1776; in the data active = fluorescence above about 89;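 also: glutathione beads carrying GST-tagged Bcl family fusion proteins plus one bare bead set; values are compound well signal with DMSO vehicle wells as background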
Avidin counter: counter-screen: compounds disrupting biotin binding to avidin beads. shares compounds with RGS16-Gao. streptavidin beads, fluorescein-biotin binding, flow cytometry. inhibition, % at 10 µM. 1,700 tested, under 10 active. AID 1783;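 active = inhibition above 50%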;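 also: median green fluorescence of gated singlet beads compared with DMSO control wells; 0% = DMSO wells and 100% = complete loss of bead fluorescence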
RGS8-Gao confirm: confirmation of regulators of human RGS8-Galphao interaction | shares compounds with RGS16-Gao | bead-based flow cytometry RGS8-Galphao binding, fluorescence; actives lie on both sides | binding response (% of control), % at 10 µM | 1,700 compounds, 3% hits | AID 1836; in the data active = binding response below about 72% or above about 130%; inactive = in between;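 also: Galphao activated as GDP AlF4 complex before binding bead RGS8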
RGS7-Gao single: confirmation of regulators of human RGS7-Galphao interaction | bead-based flow cytometry RGS7-Galphao binding; actives lie on both sides | shares compounds with RGS16-Gao | response (percent of control binding), % at 10 µM | 1,700 compounds, 7.8% hits; in the data active = response below about 75% or above about 130%; inactive = in between;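 also: fluorescent Galphao activated with GDP and aluminum fluoride binding bead-coupled RGS7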
RGS16-Gao single: confirmation of regulators of human RGS16-Galphao interaction | shares compounds with RGS16-Gao | bead-based flow cytometry, RGS16-Galphao binding; actives lie on both sides | response (% of control binding), % at 10 µM | 1,700 compounds, 4% hits | AID 1838; in the data active = response below about 74% or above about 130%; inactive = in between;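 also: Galphao activated as the GDP aluminium fluoride complex binding bead-coupled RGS16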
RGS4-Gao single: RGS4-Galphao interaction regulation, single point confirmation; shares compounds with RGS16-Gao; RGS4-Galphao binding, multiplexed bead flow cytometry; actives lie on both sides; binding response (% of control), % at 10 µM; 1,700 compounds, 4% hits; AID 1840; in the data active = binding response below about 74% or above about 130%; inactive = in between
RGS19-Gao conf: RGS19-Galphao interaction regulation, single point confirmation; bead-based flow cytometry RGS19-Galphao binding; actives lie on both sides; 1,700 compounds, 5% hits; response (percent of control binding), % at 10 µM; shares compounds with RGS16-Gao; in the data active = response below about 50% or above about 160%; inactive = in between;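 also: 100% = no compound control and 0% = blank background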
Target sequence (P09471 whole entry, looked up): as above
Target sequence (P49795 whole entry, looked up): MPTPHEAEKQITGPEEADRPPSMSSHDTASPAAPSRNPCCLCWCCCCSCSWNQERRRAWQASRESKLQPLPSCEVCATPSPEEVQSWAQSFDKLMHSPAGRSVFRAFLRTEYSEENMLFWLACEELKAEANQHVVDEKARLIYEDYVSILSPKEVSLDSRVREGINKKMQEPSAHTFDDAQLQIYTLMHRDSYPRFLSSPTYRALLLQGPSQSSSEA
Active calls of the source: *; [ ] = dose if it differs, or a comment. The list is not random: actives were taken first. Their share in the collection is about 1.2%.

Results for CCNC(=O)CC1C(=O)N(c2ccc(C)cc2)C(=O)N1CCc1sccc1C (configuration not stated) ?
RGS16-Gao: 109.8; Avidin bead fluor: 11; RGS8-Gao reg: 102.2; RGS7-Gao: 99.4; RGS4-Gao reg: 100.5; GSH bead fluor: 18

Results for CC1SC(c2ccc(F)cc2)NC1=O (configuration not stated) ?
RGS16-Gao: 106.7; Avidin bead fluor: 11; RGS8-Gao reg: 104.5; RGS7-Gao: 102.5; RGS4-Gao reg: 104.2; GSH bead fluor: 21

How did CC(=O)Nc1nc2c(C)c(Cl)ccc2s1 do in these assays?
RGS16-Gao: 99.2; Avidin bead fluor: 7; RGS8-Gao reg: 82.4; RGS7-Gao: inconclusive; RGS4-Gao reg: 96.4; Avidin counter: 1.6; RGS8-Gao confirm: 103.8; RGS7-Gao single: 102.0; RGS16-Gao single: 110.0; RGS4-Gao single: 100.9; RGS19-Gao conf: 98.9

Results for COc1ccc(OC)c(NC(=O)c2ccc(-c3cccs3)cc2)c1 ?
RGS16-Gao: 101.2; Avidin bead fluor: 10; RGS8-Gao reg: 99.2; RGS7-Gao: 99.2; RGS4-Gao reg: 101.8; GSH bead fluor: 15

How did CC1=NN(c2ccc(Cl)cc2)C(=O)C1 do in these assays?
RGS16-Gao: 95.8; Avidin bead fluor: 9; RGS8-Gao reg: 100.4; RGS7-Gao: 97.1; RGS4-Gao reg: 101.3; GSH bead fluor: 18

What do the screens show for `C=CCn1c(=NC(=O)CC)n(C)c2ccccc21`?
RGS16-Gao: 100.1; Avidin bead fluor: 5; RGS8-Gao reg: 98.0; RGS7-Gao: 92.6; RGS4-Gao reg: 94.8; GSH bead fluor: 13

Results for COc1cccc(C2C(C(=O)c3cc4cccc(OC)c4o3)=C(O)C(=O)N2c2cc(C)on2)c1OC (configuration not stated) ?
RGS16-Gao: 1.2*; Avidin bead fluor: -1; RGS8-Gao reg: 34.2*; RGS7-Gao: 11.0*; RGS4-Gao reg: -0.4*; GSH bead fluor: 27; Avidin counter: -0.2; RGS8-Gao confirm: 102.2; RGS7-Gao single: 105.6; RGS16-Gao single: 103.6; RGS4-Gao single: 106.0; RGS19-Gao conf: 100.1

How did CCN(CC)c1ccc(NC(=O)c2cccc(F)c2)c(C)c1 do in these assays?
RGS16-Gao: 35.5; Avidin bead fluor: 3; RGS8-Gao reg: 53.1*; RGS7-Gao: 40.3*; RGS4-Gao reg: 44.7*; GSH bead fluor: 25; Avidin counter: inactive; RGS8-Gao confirm: 103.0; RGS7-Gao single: 99.4; RGS16-Gao single: 101.9; RGS4-Gao single: 100.8; RGS19-Gao conf: 109.3

How did CCCCN(CCCC)S(=O)(=O)c1ccc(NS(=O)(=O)c2ccc(NC(C)=O)cc2)cc1 do in these assays?
RGS16-Gao: 98.6; Avidin bead fluor: 6; RGS8-Gao reg: 101.9; RGS7-Gao: 101.8; RGS4-Gao reg: 102.2; GSH bead fluor: 6

How did CCS(=O)(=O)c1ccc2c(c1)N(S(=O)(=O)c1ccc(Cl)cc1)CC(C(=O)O)O2 (configuration not stated) do in these assays?
RGS16-Gao: 99.3; Avidin bead fluor: 10; RGS8-Gao reg: 100.0; RGS7-Gao: inconclusive; RGS4-Gao reg: 102.6; GSH bead fluor: 17

What do the screens show for `O=C(O)CCCN1C(=O)/C(=C/c2ccncc2)SC1=S`?
RGS16-Gao: 136.9; Avidin bead fluor: 40; RGS8-Gao reg: 104.4; RGS7-Gao: inconclusive; RGS4-Gao reg: 151.3*[activator]; Avidin counter: -0.8; RGS8-Gao confirm: 99.1; RGS7-Gao single: 97.7; RGS16-Gao single: 98.6; RGS4-Gao single: 98.9; RGS19-Gao conf: 100.7

How did C=Cc1ccc(CSc2cc(C)nc3nc(C)nn23)cc1 do in these assays?
RGS16-Gao: 98.8; Avidin bead fluor: 9; RGS8-Gao reg: 100.2; RGS7-Gao: inconclusive; RGS4-Gao reg: 96.5

Results for COC(=O)C(NC(=O)c1ccccc1)=C(C)C ?
RGS16-Gao: 107.1; Avidin bead fluor: 21; RGS8-Gao reg: 100.8; RGS7-Gao: 110.2; RGS4-Gao reg: 101.2; GSH bead fluor: 14

Results for CC1=C(C(N)=O)C(c2cccs2)n2nc(-c3cccc(C)c3)nc2N1 (configuration not stated) ?
RGS16-Gao: 26.4; Avidin bead fluor: 8; RGS8-Gao reg: 33.7*; RGS7-Gao: 30.9*; RGS4-Gao reg: 34.2*; GSH bead fluor: 17; Avidin counter: 0.8; RGS8-Gao confirm: 99.8; RGS7-Gao single: 100.8; RGS16-Gao single: 98.0; RGS4-Gao single: 97.6; RGS19-Gao conf: 91.8

What do the screens show for `COc1ccc(N(C)S(=O)(=O)c2cccc(C(=O)N(C)Cc3ccc(C)o3)c2)cc1`?
RGS16-Gao: 90.8; Avidin bead fluor: 10; RGS8-Gao reg: 92.2; RGS7-Gao: 89.9; RGS4-Gao reg: 87.8; GSH bead fluor: 18

What do the screens show for `CC1=NCCN1CCNC(=O)Nc1ccc(F)cc1`?
RGS16-Gao: 108.7; Avidin bead fluor: 8; RGS8-Gao reg: 113.1; RGS7-Gao: inconclusive; RGS4-Gao reg: 119.8

Results for CC1=NCCN1CCNC(=O)Nc1cc(C)cc(C)c1 ?
RGS16-Gao: 46.6; Avidin bead fluor: 3; RGS8-Gao reg: 67.4; RGS7-Gao: inconclusive; RGS4-Gao reg: 46.9*; Avidin counter: -1.1; RGS8-Gao confirm: 101.3; RGS7-Gao single: 101.1; RGS16-Gao single: 102.2; RGS4-Gao single: 101.7; RGS19-Gao conf: 101.2

What do the screens show for `CC(=O)Cc1nsc(NC(=O)c2ccc(-c3cc(C(F)(F)F)ccc3Cl)o2)n1`?
RGS16-Gao: 99.8; Avidin bead fluor: 8; RGS8-Gao reg: 103.2; RGS7-Gao: 99.5; RGS4-Gao reg: 101.9; GSH bead fluor: 50

How did O=C(O[C@@H]1OC2COC(=O)c3cc(O)c(O)c(O)c3-c3c(cc(O)c(O)c3O)C(=O)O[C@@H]([C@H]1O)[C@@H]2O)c1cc(O)c(O)c(O)c1 do in these assays?
RGS16-Gao: 23.2*; Avidin bead fluor: 1; RGS8-Gao reg: 44.3*; RGS7-Gao: 22.5*; RGS4-Gao reg: 33.8*; GSH bead fluor: 8; Avidin counter: -2.4; RGS8-Gao confirm: 34.6*; RGS7-Gao single: 4.1*; RGS16-Gao single: 34.6*; RGS4-Gao single: 19.4*; RGS19-Gao conf: 42.3*
